Laboratory results reported in PubChem BioAssay (Tox21).
“And” between values parts separate entries of the source, which are not always exact repeats. Equal values may be shown once. Results filed as inconclusive are left out. The source made the active and inactive calls. Calls follow the shape of the dose curve; as a rule, active = well fitted cell-killing curve with a large enough effect in the repeat runs; inconclusive = weak or mixed curves, or effect the other way; inactive = no such curve, though single readings can be large or run the other way.

assay: qHTS assay to identify small molecule agonists of the RXR signaling pathway - cell viability counter screen (AID 1159529); conditions: RXR-alpha-bla HEK293T viability, CellTiter-Glo, 16 h; series mostly up to 76.8 µM; activity change, negative = cytotoxicity: at the top concentration; also: nearly all actives have a fitted effect of over 50% in size
Excerpt: National Center for Advancing Translational Sciences [NCATS]
NIH Chemical Genomics Center [NCGC]
U.S. Environmental Protection Agency [EPA]
National Institutes of Environmental Health Sciences [NIEHS]
National Toxicology Program [NTP]
U.S. Food and Drug Administration [FDA]
The Retinoid X receptor (RXR), a nuclear hormone receptor expressed in liver, spleen, placenta, epidermis, central nervous system. These receptors are able to form homo and heterodimers with other nuclear receptors and due to this heterodimerizing ability, RXR functions as master regulators producing diverse physiological effects. Three subtypes of RXR exist; alpha, beta and gamma. Retinoid X receptor alpha (RXR-alpha) has potential roles in metabolic signaling pathways, skin alopecia, dermal cysts, cardiac development, insulin sensitization etc. Therefore screening environmental chemicals on RXR-alpha signaling can be used for the studies focused on such therapeutic applications. For quantification of RXR-alpha ligands signaling, GeneBLAzer RXR alpha-UAS-bla HEK 293T (Life Technologies, Carlsbad, CA) cells containing a beta-lactamase reporter-gene under control of Retinoid X receptor-alpha response element were used to screen Tox21 10K library. The cytotoxicity of the Tox21 compound library against the RXR-alpha HEK 293T cell line was tested in parallel by measuring cell viability using CellTiter-Glo assay (Promega Corporation, Madison, WI) in the same wells.
Tox21 Assay Protocol Summary:
RXR-alpha HEK 293T cells were dispensed at 2,000 cells/6 uL of assay medium containing 2% charcoal-stripped FBS using a Multidrop Combi (ThermoFisher Scientific, Waltham, MA) dispenser. The assay was performed in black wall/clear-bottom 1536-well plates (Greiner Bio-One North America Inc. Monroe, NC). Tetraoctyl ammonium bromide was used as a positive control in the cytotoxicity screen. After the assay plates were incubated at 37 C and 5% CO2 for 5 hr, 23 nL of compounds dissolved in DMSO, positive control or DMSO only were transferred to the assay plate by a Pintool station (Kalypsys, San Diego, CA). The assay plates were incubated at 37 C and 5% CO2 for 16 hr. One uL of LiveBLAzer B/G FRET substrate (Life Technologies) was added using a Flying Reagent Dispenser (FRD) (Aurora Discovery, San Diego, CA) and the plates were incubated at room temperature for 2 hr. Fluorescence intensity (405 nm excitation, 460/530 nm emission) was measured using an Envision plate reader (PerkinElmer, Shelton, CT). For cytotoxicity, 4 uL/well of CellTiter-Glo reagent was added into the assay plates using an FRD. After 30 min incubation at room temperature, the luminescence intensity was measured using a ViewLux plate reader (PerkinElmer).
% is scaled to controls: 0 for no effect and ±100 for the full control effect; potency is read from the fitted curve at half-maximal effect.

Row | SMILES | activity change, negative = cytotoxicity | Potency
1 | CC(=O)[C@H]1CC[C@H]2[C@@H]3CC[C@H]4C[C@](C)(O)CC[C@]4(C)[C@H]3CC[C@]12C | -9.71% [at 35.3 µM] (inactive) | 
2 | C=CC(C)=O | 3.4% (inactive) | 
3 | CCCCCCCCCCOC(=O)c1ccccc1C(=O)OCCCCCCCCCC | 8.39% (inactive) | 
4 | CCCCc1c(C)nc(NCC)nc1OS(=O)(=O)N(C)C | 3.68% (inactive) | 
5 | CC(Cl)C(C)Cl (stereo not given) | -0.278% (inactive) | 
6 | O=C(C(Cl)(Cl)Cl)C(Cl)(Cl)Cl | -2.62% (inactive) | 
7 | CCOc1nc(F)cc2nc(S(=O)(=O)Nc3c(Cl)cccc3Cl)nn12 | -0.791% (inactive) | 
8 | CC(=O)c1cc2c(cc1C)C(C)(C)C(C)CC2(C)C (stereo not given) |  | 43.6 µM (active)
9 | c1ccoc1 | -5% (inactive) | 
10 | ClC=C(Cl)Cl | 2.6% (inactive) | 
11 | CCCN(CCCl)c1c([N+](=O)[O-])cc(C(F)(F)F)cc1[N+](=O)[O-] | -22.8% (inactive) | 
12 | C=CCC1([C@H](C)CCC)C(=O)NC(=O)NC1=O | 7.16% (inactive) | 
13 | O=C(NC(=O)c1c(F)cccc1F)Nc1ccc(OC(F)(F)C(F)OC(F)(F)F)c(Cl)c1 (stereo not given) | 12.2% [at 35.3 µM] (inactive) | 
14 | O=Cc1ccc2c(c1)OCO2 | 3.17% (inactive) | 
15 | CNC(C)Cc1ccccc1OC (stereo not given) | 4.41% [at 35.3 µM] (inactive) | 
16 | O=C1CN=C(c2ccccc2)c2cc(Cl)ccc2N1CC1CC1 | 4.9% (inactive) | 
17 | C=CCN1CC[C@]23c4c5ccc(O)c4O[C@H]2C(=O)CC[C@@]3(O)[C@H]1C5 | 6.58% [at 35.3 µM] (inactive) | 
18 | O=NN1CCCCCC1 | -7.97% (inactive) | 
19 | O=C(Nc1ccccc1)Nc1cnns1 | -10.8% (inactive) | 
20 | O=S(=O)(O)C(F)(F)C(F)(F)C(F)(F)C(F)(F)F | -1.09% (inactive) | 

Row | SMILES | activity change, negative = cytotoxicity | Potency
21 | N#Cc1ccc(Cl)cc1 | 6.52% (inactive) | 
22 | Sc1ccccc1Cl | 1.5% [at 35.3 µM] (inactive) | 
23 | NC(=O)C(Cl)(Cl)Cl | -9.01% (inactive) | 
24 | CCN(C)N=O | 0.0714% (inactive) | 
25 | c1ccc(C2CC2)c(OCC2=NCCN2)c1 | -7.91% [at 35.3 µM] (inactive) | 
26 | ClCCCCBr | 2.03% (inactive) | 
27 | CCCN(CCC)c1c([N+](=O)[O-])cc(S(C)(=O)=O)cc1[N+](=O)[O-] | 2.02% (inactive) | 
28 | CCC(Cl)CCl (stereo not given) | 6.73% (inactive) | 
29 | CCOP(=S)(OCC)Oc1nc(Cl)c(Cl)cc1Cl |  | 21.9 µM (active) and 49 µM (active)
30 | CCCCC(O)(Cn1cncn1)c1ccc(Cl)cc1Cl (stereo not given) |  | 54.9 µM (active)
31 | Brc1ccccc1 | 4.33% (inactive) | 
32 | CS/C(C)=N/OC(=O)N(C)SN(C)C(=O)O/N=C(\C)SC |  | 49 µM (active)
33 | Clc1cc(C(Cl)(Cl)Cl)cnc1Cl | 4.44% (inactive) | 
34 | CCCCCCCCOC(=O)c1ccc(C(=O)OCCCCCCCC)c(C(=O)OCCCCCCCC)c1 | 0.504% (inactive) | 
35 | CCOP(=S)(OCC)SCn1nnc2ccccc2c1=O | -1.31% (inactive) | 
36 | CC(C)=CCOc1c2occc2cc2ccc(=O)oc12 | -7.65% [at 35.3 µM] (inactive) | 
37 | ClCC(Br)CBr (stereo not given) | -1.16% (inactive) | 
38 | Clc1cccc(SC2CCNCC2)n1 | -0.411% [at 35.3 µM] (inactive) | 
39 | Nc1nc(N)nc(N)n1 | -10.5% (inactive) | 
40 | Cc1cc(=O)[nH]o1 | 6.91% (inactive) | 
